# Results reported in PubChem BioAssay (Tox21).
# Inconclusive results are not listed. Where a call stands in place of a potency, no number is given. The source made the active and inactive calls. The call rests on the fitted dose curve.
# Target: D(2) dopamine receptor (Homo sapiens) (UniProt P14416)
# Assay: Dopamine D2 receptor (DRD2) small molecule agonists, cell-based qHTS assay (AID 1963594); further: nearly all actives have a fitted effect of over 35% in size
# Settings: HEK293-DRD2 cAMP HTRF, agonist mode, 30 min; series mostly up to 92.4 µM; activation: at the top concentration
# Text: National Center for Advancing Translational Sciences [NCATS]
# Division of Preclinical Innovation [DPI]
# U.S. Environmental Protection Agency [EPA]
# National Institutes of Environmental Health Sciences [NIEHS]
# National Toxicology Program [NTP]
# U.S. Food and Drug Administration [FDA]
# DRD2 is the D2 subtype of the dopamine receptor, which is coupled to Gi subtype of G protein-coupled receptor. This G protein-coupled receptor inhibits adenylyl cyclase activity. The DRD2-HEK293 cell line stably expressing D2 dopamine receptor can be used for screening agonists and antagonists of interactions between D2 and its ligands. The Hek293-DRD2 cAMP assay is based on HTRF technology. It measures changes of cAMP accumulation in response to Gi coupled GPCR activation or inhibition.
# Tox21 Assay Protocol Summary:
# DRD2-Hek293 cells were dispensed at 600 cells/3uL/well in 1536-well white plates using a Multidrop Dispenser. After the assay plates were incubated at a 37 C/5% CO2 incubator for 24 h, 1 uL of Ro20-1724 at final concentration of 0.1 mM was transferred to the assay plate by a Flying Reagent Dispenser. Following Ro20-1724 addition, 23 nL of compound dissolved in DMSO, positive controls or DMSO only was added to the assay plates via Wako pintool station. The assay plates were incubated at room temperature for 10 min. Next, 1 uL of NKH477 at 200nM was added into the plates. After the assay plates were incubated at room temperature for an additional 30 min, 2.5 ul/well of cAMP-d2 and 2.5 ul/well of anti-cAMP-cryptate were added respectively into the assay plates using a Flying Reagent Dispenser. The plates were incubated at room temperature for 1 h. The fluorescence intensity in the plates was measured at 340 nm excitation and 665 & 620 nm emission by an Envision plate reader.
# Sequence of D(2) dopamine receptor (Homo sapiens) (P14416 whole entry, looked up): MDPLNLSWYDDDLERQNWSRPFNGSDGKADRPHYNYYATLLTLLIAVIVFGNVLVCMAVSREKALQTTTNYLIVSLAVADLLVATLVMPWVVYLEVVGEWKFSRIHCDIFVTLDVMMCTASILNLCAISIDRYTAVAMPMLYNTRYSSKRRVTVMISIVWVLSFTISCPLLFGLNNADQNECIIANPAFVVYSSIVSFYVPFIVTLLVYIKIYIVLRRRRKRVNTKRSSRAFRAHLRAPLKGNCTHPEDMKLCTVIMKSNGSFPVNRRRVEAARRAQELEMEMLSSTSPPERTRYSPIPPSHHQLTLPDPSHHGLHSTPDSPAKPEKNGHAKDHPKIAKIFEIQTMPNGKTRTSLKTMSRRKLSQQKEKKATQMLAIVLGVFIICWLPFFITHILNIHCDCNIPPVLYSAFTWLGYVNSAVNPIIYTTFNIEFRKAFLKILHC
SMILES,Potency,activation
CC(C)=CCO,inactive,
Cc1ccncc1,inactive,
OC1CCCCC1,inactive,
NC(CO)(CO)CO,inactive,
Brc1nc2ccccc2s1,inactive,
c1ccc2ccccc2c1,inactive,
CCOC(N)=O,inactive,
c1ccc2c(c1)ccc1ccccc12,inactive,
O=C1CCCCCCCCCCC1,inactive,
Cc1ccc(O)cc1,inactive,
Cc1cc(=O)[nH]c(C(C)C)n1,inactive,
O=C(OCc1ccccc1)c1ccccc1O,inactive,
Cc1ncc(CO)c(CO)c1O,inactive,
COc1ccc(C)cc1N,inactive,
OC(Cn1cncn1)(Cn1cncn1)c1ccc(F)cc1F,inactive,
C=Cc1ccc(C)cc1,inactive,
CCCCCCO,inactive,
C[C@@H](O)[C@H]1C(=O)N2C(C(=O)O)=C(S[C@@H]3CN[C@H](C(=O)N(C)C)C3)[C@H](C)[C@H]12,inactive,
O=C(O)CCCCC(=O)O,inactive,
CC(=O)CCc1ccccc1,inactive,

SMILES,Potency,activation
CCCCCCCCCCCO,inactive,
Cc1cccc(O)c1,inactive,
COC(=O)[C@H]1[C@H]2C[C@@H]3c4[nH]c5cc(OC)ccc5c4CCN3C[C@H]2C[C@@H](OC(=O)c2cc(OC)c(OC)c(OC)c2)[C@@H]1OC,inactive,
CC(C)(C#N)c1cc(Cn2cncn2)cc(C(C)(C)C#N)c1,inactive,
CCCCCCCCCCCCCC(=O)OC(C)C,inactive,
CS(=O)(=O)c1ccc([C@@H](O)[C@@H](CO)NC(=O)C(Cl)Cl)cc1,,0.226% (inactive)
NC(=O)c1ccccc1O,inactive,
O=C1NC(=O)c2ccccc21,inactive,
C#CCN(C)Cc1ccccc1,inactive,
CCCCCCCCCCCCCO,inactive,
Cc1ccc([N+](=O)[O-])cc1S(=O)(=O)O,inactive,
CC1=C(/C=C/C(C)=C/C=C/C(C)=C/C(=O)O)C(C)(C)CCC1,inactive,
CCCCC(CC)COC(=O)c1ccc(C(=O)OCC(CC)CCCC)cc1 (stereo not given),inactive,
CN(C)Cc1cc(CN(C)C)c(O)c(CN(C)C)c1,inactive,
COC(=O)c1ccccc1,inactive,
CC(C)NCC(O)c1ccc(O)c(O)c1 (stereo not given),inactive,
CCCCCCCCCCC=CC1CC(=O)OC1=O (stereo not given),inactive,
OC[C@H]1O[C@H](O[C@]2(CCl)O[C@H](CCl)[C@@H](O)[C@@H]2O)[C@H](O)[C@@H](O)[C@H]1Cl,inactive,
O=C(O)C1=NN(c2ccc(S(=O)(=O)O)cc2)C(=O)C1,inactive,
COC(=O)c1cccc(C(=O)OC)c1,inactive,
